Compounds without any hit were thinned out: in the full panel of roughly 79,000, 15% have a hit. Unmarked numbers belong to inactive results. Active and inactive are the calls of the source. Cut-off read from the data, not from the text of the source: active = growth inhibition above about 70%; inactive = the rest.
Legend:
[1] = NCI Yeast Anticancer Drug Screen. Data for the rad50 strain (AID 155);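 note: 0% = growth of vehicle-only cultures of the same strain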; conditions: S. cerevisiae rad50 strain growth inhibition, active compounds read high
Procedure, shortened: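 Growth of the mutant yeast was measured after compound exposure and referenced to vehicle-treated cultures.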

[2] = NCI Yeast Anticancer Drug Screen. Data for the mec2-1 strain (AID 157); conditions: S. cerevisiae mec2-1 strain, active compounds read high
Procedure, shortened: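 Yeast mec2-1 mutant treated with compound. Readout: growth inhibition vs vehicle controls.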

[3] = NCI Yeast Anticancer Drug Screen. Data for the sgs1 mgt1 strain (AID 161);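 note: 0% = growth of cultures given vehicle only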; conditions: S. cerevisiae sgs1 mgt1 strain, active compounds read high
Procedure, shortened: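 Test agents were incubated with a DNA-repair-mutant yeast strain. Growth was then read and compared against vehicle-treated controls.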

[4] = NCI Yeast Anticancer Drug Screen. Data for the cln2 rad14 strain (AID 165);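 note: 0% = growth equal to vehicle treated cultures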; conditions: S. cerevisiae cln2 rad14 strain, active compounds read high
Procedure, shortened: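 cln2 rad14 yeast strain; compound exposure; growth inhibition read vs vehicle controls.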

[5] = NCI Yeast Anticancer Drug Screen. Data for the bub3 strain (AID 167); conditions: S. cerevisiae bub3 mutant strain, active compounds read high
Procedure, shortened: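 Whole-cell yeast assay. The mutant strain was incubated with compounds, and growth inhibition was determined by comparison with vehicle-treated cells.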

[6] = NCI Yeast Anticancer Drug Screen. Data for the mlh1 rad18 strain (AID 175); conditions: S. cerevisiae mlh1 rad18 strain growth inhibition, active compounds read high
Procedure, shortened: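 Yeast w/ defined DNA-repair lesions; compound exposure; growth vs vehicle controls → % inhibition.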

[7] = at 5.0 µM (retest, dose inferred, filed as 0.5)
[8] = at 50.0 µM (retest, dose inferred, filed as 5.0)

| Compound | growth inhibition [1, 7] | growth inhibition [1, 8] | growth inhibition ([1]; at 50.0 µM) | growth inhibition [2, 7] | growth inhibition [2, 8] | growth inhibition ([2]; at 50.0 µM) | growth inhibition [3, 7] | growth inhibition [3, 8] | growth inhibition ([3]; at 50.0 µM) | growth inhibition [4, 7] | growth inhibition [4, 8] | growth inhibition ([4]; at 50.0 µM) | growth inhibition [5, 7] | growth inhibition [5, 8] | growth inhibition ([5]; at 50.0 µM) | growth inhibition [6, 7] | growth inhibition [6, 8] | growth inhibition ([6]; at 50.0 µM) |
| --- | --- | --- | --- | --- | --- | --- | --- | --- | --- | --- | --- | --- | --- | --- | --- | --- | --- | --- |
| CN(C)CC1CC/C(=C\c2ccc(O)cc2)C1=O (configuration not stated) | 11% | 78% (active) | 89.2% (active) | -19% | 98% (active) | 93.7% (active) | -4% | 98% (active) | 91.6% (active) | 24% | 53% | 77.6% (active) | -26% | 97% (active) | 91.9% (active) | 19% | 92% (active) | 90.6% (active) |
| CSC(=S)NN=C1CCCCC1 | 59% | 97% (active) | 90.9% (active) | 47% | 98% (active) | 88.5% (active) | 49% | 97% (active) | 93.8% (active) | 9% | 78% (active) | 58.6% | 81% (active) | 97% (active) | 93.7% (active) | 55% | 96% (active) | 90.8% (active) |
| OCCCNc1nc2ccc(Cl)cc2c2ccccc12 | 7% | 5% | 23.6% | 2% | 2% | 12.4% | 6% | 3% | 25.7% | 5% | 1% | 2.7% | -3% | -4% | 23.8% | -1% | 5% | 70.5% (active) |
| O=[N+]([O-])C1C(c2ccccc2)CC=CC1N1CCCC1 (configuration not stated) | 2% | 97% (active) | 98.5% (active) | 15% | 95% (active) | 98% (active) | 17% | 97% (active) | 98% (active) | -2% | 85% (active) | 93.9% (active) | -3% | 95% (active) | 97.3% (active) | 7% | 98% (active) | 98.2% (active) |
| C/C(=N/Nc1ccc([N+](=O)[O-])cc1[N+](=O)[O-])C1=CCC(C(C)(C)C)CC1 (configuration not stated) | 7% | 2% | -6.7% | -4% | -11% | -32.5% | -5% | 27% | -7.05% | 4% | -1% | 38.8% | -3% | -1% | -11.6% | -7% | -6% | 11.8% |
| CCCN1C(=O)c2ccccc2C1=O | 9% | 2% | 20.4% | 1% | -3% | -6.65% | -3% | 4% | 14.1% | 10% | 2% | 36.6% | 10% | 17% | -0.55% | 4% | 0% | 9.5% |
| CCOC(=O)CCC(NC(=O)c1ccc(NC(OC)c2nc3cc(C(F)(F)F)ccc3nc2-c2ccccc2)cc1)C(=O)OCC (configuration not stated) | 88% (active) | 88% (active) | 92.8% (active) | 78% (active) | 78% (active) | 93.2% (active) | 90% (active) | 90% (active) | 93.8% (active) | 80% (active) | 80% (active) | 92.7% (active) | 84% (active) | 84% (active) | 91.8% (active) | 92% (active) | 92% (active) | 91.9% (active) |
| CC(C)(C)NC1=NC(C(F)(F)F)(C(F)(F)F)NC(=O)N1 | -19% | 91% (active) | 38.9% | -20% | 93% (active) | 40.8% | -52% | 88% (active) | 33.9% | -21% | 72% (active) | 21.3% | -56% | 95% (active) | 70.5% (active) | -22% | 92% (active) | 12.4% |
| OC[P+](CO)(CO)C12CC3CC(CC(C3)C1)C2 | 12% | 13% | 48.5% | 8% | 11% | 71.1% (active) | 35% | 49% | 69.8% | 18% | 30% | 67.8% | 5% | 40% | 78% (active) | 11% | 25% | 89% (active) |

Source: PubChem BioAssay (NCI)
